Experimental findings from PubChem BioAssay (NCATS) are described below.

“And” between values parts separate entries of the source, which are not always exact repeats. Equal entries are not always repeated. Inconclusive results are not listed. The source made the active and inactive calls. Unless noted, the call rests on the fitted dose curve; in most records, active means well fitted curve in the direction sought with a large enough effect; inconclusive means small, poorly fitted or top-dose-only effect, or another doubt; inactive means no such curve, though single readings can be large; an effect the other way counts as inactive or inconclusive.

The target of experiment [1] is Vitamin D3 receptor (Homo sapiens) (UniProt P11473). Briefly: qHTS assay for small molecule agonists of vitamin D receptor signaling (AID 588543; calls by dose curve;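 further: 0% = DMSO basal and 100% = reference agonist control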). The method, boiled down: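 Agonist-mode beta-lactamase reporter: HEK293T VDR-UAS-bla cells in charcoal-stripped 2% FBS, compound series 16 h 37 C, CCF4 2 h RT. EC50 from Hill fit, scaled against DMSO and 50 nM calcitriol control.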
(In general: In qHTS, concentration-response curves come from the screen itself.)

Experiment [2] can be described thus: qHTS assay for small molecule agonists of retinoid X receptor alpha signaling (AID 588544; calls by dose curve;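 on activation: 0% = DMSO basal wells and 100% = reference agonist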). To be noted: HEK293T RXRa-UAS-bla, beta-lactamase reporter, 18 h; 530 nm emission.
Experiment [3] addresses Retinoic acid receptor RXR-alpha (Homo sapiens) (UniProt P19793). The experiment is described as above.
Experiment [4] concerns the target Thyroid hormone receptor beta (Homo sapiens) (UniProt P10828). Briefly: qHTS assay for small molecule agonists of thyroid hormone receptor beta signaling (AID 588545; calls by dose curve;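 further: 0% = DMSO only and 100% = 10 nM T3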). The method, boiled down:
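TR-UAS-bla-GripTite HEK 293 cells in medium with 2% charcoal/dextran FBS, 0.1 mM NEAA and 1 mM sodium pyruvate were treated with titrated compounds for 18 hrs at 37 C. Beta-lactamase reporter was read with CCF4 dye (ex 405, em 460/530 nm); EC50 from Hill fits.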

Experiment [5] is described as follows: qHTS assay for small molecule antagonists of retinoid X receptor alpha signaling (AID 588546; active means well fitted inhibition curve with a large enough effect in the signal ratio, with a control signal flat, not every such curve was filed as active; the % refers to the signal ratio;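 further: cells stimulated with 9-cis-retinoic acid as agonist; on the % scale 0 is the no-effect control and ±100 the full control effect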). To be noted: HEK293T RXRa-UAS-bla, beta-lactamase ratio, antagonist mode; measured here: W530 green channel, cytotoxicity proxy. The procedure, abridged: (§1)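 Beta-lactamase reporter inhibition, read as CCF4 fluorescence ratio (ex 405, em 460/530 nm) after 2 h at RT. HEK293T UAS-bla cells, 2500/well, were stimulated with 9-cis-RA at 500 or 100 nM final alongside test compound for 18 h at 37 C.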

In experiment [6] the target is Retinoic acid receptor RXR-alpha (Homo sapiens) (UniProt P19793). The description is as above. To be noted: HEK293T RXRa-UAS-bla, beta-lactamase ratio, antagonist mode. The method, boiled down:
as §1

Experiment [7] addresses Thyroid hormone receptor beta (Homo sapiens) (UniProt P10828). Briefly: qHTS assay for small molecule antagonists of thyroid hormone receptor beta signaling (AID 588547; active means well fitted inhibition curve with a large enough effect in the signal ratio, with a control signal flat, not every such curve was filed as active; the % refers to the signal ratio;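 further: cells stimulated with 0.4 nM T3 agonist during compound exposure; series mostly up to about 77 µM; on the % scale 0 is the no-effect control and ±100 the full control effect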). The conditions noted are these: TR-UAS-bla HEK293, beta-lactamase ratio, antagonist mode, 18 h. The method, boiled down:
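TR-UAS-bla GripTite HEK293 cells in 2% charcoal/dextran FBS medium; compounds 0.59 nM to 92 uM with T3 at 0.4nM final, 18 h at 37 C. Beta-lactamase read by CCF4 fluorescence (460/530 nm); Hill fits gave IC50 and efficacy.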

Experiment [8] can be described thus: qHTS assay for small molecule agonists of the antioxidant response element (ARE) signaling pathway (AID 651741; active means well fitted activation curve with a large enough effect in the signal ratio; the % refers to the signal ratio; further: % of control where 0% means no effect). The procedure, abridged: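 HepG2 ARE-bla reporter cells, 2,000/well; 5 h settle at 37 C/5% CO2; compound pin transfer (23 nL, DMSO); 16 h at 37 C; LiveBLAzer B/G FRET substrate, 2 h RT; fluorescence intensity read.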
Experiment [9] can be described thus: qHTS assay for small molecule activators of the p53 signaling pathway (AID 651743; active means well fitted activation curve with a large enough effect in the signal ratio, not every such curve was filed as active; the % refers to the signal ratio; further: series mostly up to about 92 µM; % of control where 0% means no effect). To be noted: HCT-116 p53RE-bla, beta-lactamase FRET ratio, 16 h; activation: stronger effect = higher value. The method, boiled down:
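Reporter: beta-lactamase driven by p53 response elements, stably integrated in HCT-116 cells. Cells seeded at 4,000/well, 5 h preincubation, compound (DMSO) 16 h at 37 C; B/G FRET substrate 2 h RT; fluorescence intensity read.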

A short description of experiment [10]: qHTS assay for small molecule disruptors of the mitochondrial membrane potential - 5 hr assay (AID 651755; calls by dose curve; further: on the % scale 0 is the no-effect control and ±100 the full control effect; nearly all actives have a fitted effect of over 40% in size). The method, boiled down: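 Read-out: ratiometric Mito-MPS fluorescence, green monomer (ex 490/em 535) vs red mitochondrial aggregate (ex 540/em 590). HepG2 cells treated 5 hr at 37C before 30 min dye loading.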
Experiment [11] deals with Tumor necrosis factor (Homo sapiens) (UniProt P01375). Briefly: qHTS assay to identify small molecules that stimulate Tumor Necrosis Factor-alpha (TNF-alpha) secretion (AID 651757; active means well fitted curve in the direction sought with a large enough effect in the signal ratio; the % refers to the signal ratio; further: 0% is about no effect). The procedure, abridged: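 Using 3000 THP-1 cells per well, compounds and controls were applied for 17 hrs at 37 C. Detection followed with two labeled anti-TNF-alpha antibodies (cryptate donor, XL665 acceptor) for 3 hr at room temperature, measured by TR-FRET.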

A short description of experiment [12]: qHTS assay to identify small molecules that stimulate interleukin-8 (IL-8) secretion (AID 651758; active means well fitted activation curve with a large enough effect in the signal ratio; the % refers to the signal ratio; further: 0% is about no effect). The method, boiled down:
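Compounds are added to THP-1 cells (2000 per well) and left 16 hrs at 37 C. A labeled anti-IL-8 antibody pair is then added, and IL-8 secretion is measured by time-resolved FRET after 1-3 hrs at room temperature.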

Experiment [13] is described as follows: qHTS assay for environmental chemicals that activate the Aryl hydrocarbon Receptor (AhR) signaling pathway (AID 651777). Further: % of control where 0% means no effect; nearly all actives have a fitted effect of over 15% in size. To be noted: 1A2-DRE human hepatoma cells, luciferase, 24 h; activation: stronger effect = higher value. The method, boiled down:
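1A2-DRE human hepatoma reporter line; 1,200 cells/well; cmpd or DMSO 24 h, 37 C/5% CO2; One-Glo 30 min RT; luciferase lum.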

In experiment [14] the target is Peroxisome proliferator-activated receptor alpha (Homo sapiens) (UniProt Q07869). Nature of the experiment: qHTS assay for small molecule agonists of the peroxisome proliferator-activated receptor alpha (PPARalpha) signaling pathway (AID 651778). Further: % of control where 0% means no effect. To be noted: PathHunter PPARalpha complementation, chemiluminescence, 6 h; stronger effect = higher value. The procedure, abridged:
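Enzyme-fragment complementation assay in which ligand-bound PPARalpha translocates and forms an active enzyme that generates chemiluminescence. Cells were plated overnight, exposed to compound for 6 hr at 37 C, and then given detection reagent for 60 min at room temperature.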

A short description of experiment [15]: qHTS assay for small molecule agonists of the antioxidant response element (ARE) signaling pathway measured by Nrf2-dependant transcriptional activity (AID 720636; active means well fitted curve in the direction sought with a large enough effect in the repeat runs; an effect the other way counts as inactive or inconclusive;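 further: HepG2 cells with an ARE-driven luciferase reporter; % of control where 0% means no effect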). The method, boiled down: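 Cells: ARE-luc HepG2 with Nrf2-responsive luciferase. Medium contained 1% dialyzed FBS. Compound exposure lasted 16 hr at 37 C and 5% CO2, followed by ONE-Glo luciferase detection.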

Experiment [16] can be described thus: qHTS assay for small molecule antagonists of the retinoid-related orphan receptor gamma (ROR-gamma) signaling pathway - cell viability counter screen (AID 720652; active means well fitted curve in the direction sought with a large enough effect in the repeat runs; an effect the other way counts as inactive or inconclusive;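 further: CHO reporter cells with doxycycline-induced ROR-gamma expression; series mostly up to about 92 µM; compound exposure lasted 16 hr before ATP read; on the % scale 0 is the no-effect control and ±100 the full control effect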). The method, boiled down: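 ATP-based viability readout in the ROR-gamma reporter CHO cells after 16 hr compound exposure under doxycycline induction.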
The nature of experiment [17]: qHTS assay for small molecule agonists of the antioxidant response element (ARE) signaling pathway measured by Nrf2-dependant transcriptional activity - cell viability counter screen (AID 720653; active means well fitted curve in the direction sought with a large enough effect in the repeat runs; an effect the other way counts as inactive or inconclusive; further: on the % scale 0 is the no-effect control and ±100 the full control effect). To be noted: ARE-bla HepG2 viability, CellTiter-Glo ATP luminescence, 16 h; stronger effect = lower value. The procedure, abridged: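 ARE-bla HepG2 cells treated with compounds for 16 h at 37C; this counter screen measures viability as intracellular ATP by CellTiter-Glo luminescence after 30 min at room temperature.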

A short description of experiment [18]: qHTS assay for cell viability of HEK293 cells (AID 743288). Further: on the % scale 0 is the no-effect control and ±100 the full control effect; nearly all actives have a fitted effect of over 50% in size. To be noted: ATP luminescence (CellTiter-Glo), 18 h; max response: stronger effect = lower value. The method, boiled down:
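Readout is luciferase-coupled ATP content (CellTiter-Glo luminescence, 30 min room temperature) as a measure of metabolically competent cells. Parental HEK293 cells were plated 5 h or more before compound addition, then treated 18 h at 37 C.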

A short description of experiment [19]: qHTS assay for cell viability of the p53RE-bla HCT-116 cell line (AID 743292). Further: on the % scale 0 is the no-effect control and ±100 the full control effect; nearly all actives have a fitted effect of over 55% in size. The procedure, abridged:
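HCT-116 p53RE-bla cells seeded 4,000/well; 5 h at 37 C; compound (DMSO) added; 16 h at 37 C; CellTiter-Glo added, 30 min RT; luminescence read.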

Experiment [20] has as its target Rap guanine nucleotide exchange factor 3 (Homo sapiens) (UniProt O95398). Nature of the experiment: Confirmatory qHTS for antagonist of cAMP-regulated guanine nucleotide exchange factor 3 (EPAC1) (AID 1645880).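 Further: plate controls were DMSO only for no effect and full effect of the ATA control for full effect; nearly all actives have a fitted effect of over 55% in size.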 The method, boiled down:
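Released BODIPY-GDP fluoresces less than Rap1-bound BODIPY-GDP; the signal is followed at 480/540 nm at 5-min intervals over 30 min, after 5 min at room temperature. Reactions contain 100 nM EPAC1, 250 nM RAP1B-BODIPY-GDP and 50 uM GDP; results are normalized to ATA and DMSO.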

The target is the same in experiment [21]. Nature of the experiment: Confirmatory qHTS for agonist of cAMP-regulated guanine nucleotide exchange factor 3 (EPAC1) (AID 1645881).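 Further: EPAC1 catalysed release of BODIPY-GDP from Rap1B seen as fluorescence loss; 100% = effect of cAMP agonist control; nearly all actives have a fitted effect of over 75% in size.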
For experiment [22], the target named is Rap guanine nucleotide exchange factor 4 (Homo sapiens) (UniProt Q8WZA2). Nature of the experiment: Confirmatory qHTS for agonist of cAMP-regulated guanine nucleotide exchange factor 4 (EPAC2) (AID 1645884).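 Further: nucleotide exchange releases bodipy-GDP from Rap1 and this lowers its fluorescence; on the % scale 0 is the no-effect control and ±100 the full control effect; nearly all actives have a fitted effect of over 65% in size.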
Experiment [23] deals with Nuclear receptor subfamily 1 group I member 2 (Rattus norvegicus) (UniProt Q9R1A7). Nature of the experiment: qHTS assay for small molecule activators of the rat pregnane X receptor (rPXR) signaling pathway (AID 651751; call rule not given here; further: 0% is about no effect). The conditions noted are these: rPXR reporter cells, luciferase (One-Glo), 24 h.
Experiment [24] in a line: qHTS assay for small molecule activators of the human pregnane X receptor (PXR) signaling pathway (AID 720659; call rule not given here; further: 0% is about no effect).

Sequence of Thyroid hormone receptor beta (Homo sapiens) (P10828 whole entry, looked up): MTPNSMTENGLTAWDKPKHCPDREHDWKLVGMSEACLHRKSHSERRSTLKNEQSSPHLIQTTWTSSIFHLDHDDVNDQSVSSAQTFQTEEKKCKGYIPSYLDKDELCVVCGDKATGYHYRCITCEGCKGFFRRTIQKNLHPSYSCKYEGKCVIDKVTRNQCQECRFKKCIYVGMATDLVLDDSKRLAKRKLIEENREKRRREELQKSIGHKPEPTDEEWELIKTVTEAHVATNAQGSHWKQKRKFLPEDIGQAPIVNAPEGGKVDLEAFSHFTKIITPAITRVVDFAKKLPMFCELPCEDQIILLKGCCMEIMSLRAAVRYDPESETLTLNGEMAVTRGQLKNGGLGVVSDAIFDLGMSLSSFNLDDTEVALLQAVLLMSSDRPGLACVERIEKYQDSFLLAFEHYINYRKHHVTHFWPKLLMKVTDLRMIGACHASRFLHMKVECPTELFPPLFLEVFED
Sequence of Retinoic acid receptor RXR-alpha (Homo sapiens) (P19793 whole entry, looked up): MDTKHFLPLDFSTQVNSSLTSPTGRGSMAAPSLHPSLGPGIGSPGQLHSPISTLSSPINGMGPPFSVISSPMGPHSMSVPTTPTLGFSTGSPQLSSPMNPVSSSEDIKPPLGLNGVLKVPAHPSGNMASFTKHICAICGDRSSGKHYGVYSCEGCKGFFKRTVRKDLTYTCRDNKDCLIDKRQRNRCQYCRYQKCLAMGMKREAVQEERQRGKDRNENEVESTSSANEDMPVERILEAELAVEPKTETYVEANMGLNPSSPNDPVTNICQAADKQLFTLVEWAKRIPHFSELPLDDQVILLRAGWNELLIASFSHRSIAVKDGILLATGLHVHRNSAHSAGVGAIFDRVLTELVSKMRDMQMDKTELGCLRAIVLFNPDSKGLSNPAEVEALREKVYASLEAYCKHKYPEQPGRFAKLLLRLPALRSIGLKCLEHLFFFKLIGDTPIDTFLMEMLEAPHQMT
Sequence of Vitamin D3 receptor (Homo sapiens) (P11473 whole entry, looked up): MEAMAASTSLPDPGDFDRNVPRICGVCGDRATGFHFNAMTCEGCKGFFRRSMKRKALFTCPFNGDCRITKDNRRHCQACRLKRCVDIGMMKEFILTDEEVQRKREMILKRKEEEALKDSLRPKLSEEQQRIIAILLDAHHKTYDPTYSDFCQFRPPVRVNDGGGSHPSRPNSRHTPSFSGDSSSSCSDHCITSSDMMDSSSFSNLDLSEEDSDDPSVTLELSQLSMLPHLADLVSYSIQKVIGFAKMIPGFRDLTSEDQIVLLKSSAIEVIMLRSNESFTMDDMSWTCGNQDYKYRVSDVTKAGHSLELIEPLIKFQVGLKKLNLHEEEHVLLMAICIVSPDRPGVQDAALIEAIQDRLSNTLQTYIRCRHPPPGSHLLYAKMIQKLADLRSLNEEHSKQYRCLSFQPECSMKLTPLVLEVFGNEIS
Sequence of Nuclear receptor subfamily 1 group I member 2 (Rattus norvegicus) (Q9R1A7 whole entry, looked up): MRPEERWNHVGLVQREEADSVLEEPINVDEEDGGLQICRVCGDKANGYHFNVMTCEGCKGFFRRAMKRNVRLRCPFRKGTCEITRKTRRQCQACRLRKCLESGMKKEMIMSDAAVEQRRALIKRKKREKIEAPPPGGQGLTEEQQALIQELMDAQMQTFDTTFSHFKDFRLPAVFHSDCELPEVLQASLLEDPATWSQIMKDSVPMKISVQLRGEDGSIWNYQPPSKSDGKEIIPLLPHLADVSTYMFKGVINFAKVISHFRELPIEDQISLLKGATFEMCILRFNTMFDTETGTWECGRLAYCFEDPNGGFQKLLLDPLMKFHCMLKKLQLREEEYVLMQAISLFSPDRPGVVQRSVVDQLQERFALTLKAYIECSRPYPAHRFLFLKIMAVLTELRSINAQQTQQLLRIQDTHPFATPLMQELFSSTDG
Sequence of Peroxisome proliferator-activated receptor alpha (Homo sapiens) (Q07869 whole entry, looked up, the tested form may be a part): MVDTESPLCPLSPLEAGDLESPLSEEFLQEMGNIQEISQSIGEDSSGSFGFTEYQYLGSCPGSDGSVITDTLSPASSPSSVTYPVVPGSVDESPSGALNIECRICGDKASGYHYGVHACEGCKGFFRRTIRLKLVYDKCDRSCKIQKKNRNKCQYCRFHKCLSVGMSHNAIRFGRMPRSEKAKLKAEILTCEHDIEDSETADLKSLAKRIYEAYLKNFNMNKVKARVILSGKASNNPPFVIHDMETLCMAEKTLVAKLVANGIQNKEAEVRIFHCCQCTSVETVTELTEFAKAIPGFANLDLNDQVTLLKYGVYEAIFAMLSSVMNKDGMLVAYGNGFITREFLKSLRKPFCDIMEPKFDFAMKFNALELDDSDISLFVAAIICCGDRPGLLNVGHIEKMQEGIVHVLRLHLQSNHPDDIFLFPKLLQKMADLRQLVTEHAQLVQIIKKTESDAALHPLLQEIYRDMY
Sequence of Rap guanine nucleotide exchange factor 3 (Homo sapiens) (O95398 whole entry, looked up): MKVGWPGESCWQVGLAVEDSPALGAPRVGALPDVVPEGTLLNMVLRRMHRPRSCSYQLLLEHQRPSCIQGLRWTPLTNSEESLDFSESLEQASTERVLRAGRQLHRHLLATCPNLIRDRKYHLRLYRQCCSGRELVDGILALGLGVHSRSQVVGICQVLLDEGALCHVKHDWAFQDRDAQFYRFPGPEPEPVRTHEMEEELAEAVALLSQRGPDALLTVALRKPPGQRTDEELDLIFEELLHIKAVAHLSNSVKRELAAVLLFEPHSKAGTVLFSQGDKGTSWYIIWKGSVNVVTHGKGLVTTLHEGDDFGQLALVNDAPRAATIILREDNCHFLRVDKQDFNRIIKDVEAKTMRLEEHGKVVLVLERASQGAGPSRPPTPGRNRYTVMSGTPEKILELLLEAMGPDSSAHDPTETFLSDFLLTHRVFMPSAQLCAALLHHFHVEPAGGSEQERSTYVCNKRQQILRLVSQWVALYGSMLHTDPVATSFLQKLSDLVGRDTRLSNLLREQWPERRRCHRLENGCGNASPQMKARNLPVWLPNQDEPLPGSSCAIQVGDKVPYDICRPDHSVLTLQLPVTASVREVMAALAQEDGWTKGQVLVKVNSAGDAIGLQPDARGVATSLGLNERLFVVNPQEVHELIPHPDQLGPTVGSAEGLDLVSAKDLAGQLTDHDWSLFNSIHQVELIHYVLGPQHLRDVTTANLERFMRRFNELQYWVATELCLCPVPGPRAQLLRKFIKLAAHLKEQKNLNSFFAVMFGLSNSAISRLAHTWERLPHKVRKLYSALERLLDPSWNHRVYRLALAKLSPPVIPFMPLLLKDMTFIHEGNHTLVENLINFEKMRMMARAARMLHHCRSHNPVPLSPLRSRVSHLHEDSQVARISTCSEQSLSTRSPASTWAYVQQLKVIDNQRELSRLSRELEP
Sequence of Rap guanine nucleotide exchange factor 4 (Homo sapiens) (Q8WZA2 whole entry, looked up): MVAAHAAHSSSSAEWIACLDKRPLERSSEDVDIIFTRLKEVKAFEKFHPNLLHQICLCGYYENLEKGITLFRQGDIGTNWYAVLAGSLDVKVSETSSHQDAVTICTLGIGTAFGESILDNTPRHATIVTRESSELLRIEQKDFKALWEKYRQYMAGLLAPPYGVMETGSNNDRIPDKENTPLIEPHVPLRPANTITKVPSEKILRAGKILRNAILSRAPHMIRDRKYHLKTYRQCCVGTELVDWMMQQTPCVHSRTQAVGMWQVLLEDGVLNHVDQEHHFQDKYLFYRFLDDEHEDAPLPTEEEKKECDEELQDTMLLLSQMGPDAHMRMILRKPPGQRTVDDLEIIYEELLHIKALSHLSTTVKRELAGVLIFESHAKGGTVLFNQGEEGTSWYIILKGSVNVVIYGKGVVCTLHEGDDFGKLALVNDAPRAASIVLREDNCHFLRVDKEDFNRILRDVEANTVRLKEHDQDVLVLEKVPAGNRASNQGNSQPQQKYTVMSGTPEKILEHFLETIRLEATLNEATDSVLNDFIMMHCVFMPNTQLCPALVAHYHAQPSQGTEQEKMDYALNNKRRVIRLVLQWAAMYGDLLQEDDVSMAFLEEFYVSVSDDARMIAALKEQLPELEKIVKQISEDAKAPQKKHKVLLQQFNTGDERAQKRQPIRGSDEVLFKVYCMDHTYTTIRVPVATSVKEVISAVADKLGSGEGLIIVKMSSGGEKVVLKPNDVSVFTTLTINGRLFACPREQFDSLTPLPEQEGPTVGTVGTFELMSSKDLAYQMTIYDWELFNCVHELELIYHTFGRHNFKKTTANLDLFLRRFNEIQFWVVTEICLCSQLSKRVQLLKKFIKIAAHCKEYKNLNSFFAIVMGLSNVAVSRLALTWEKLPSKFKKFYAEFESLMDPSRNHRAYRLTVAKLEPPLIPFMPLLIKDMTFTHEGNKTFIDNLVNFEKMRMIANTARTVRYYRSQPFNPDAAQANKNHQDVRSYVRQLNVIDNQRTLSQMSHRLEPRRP
Sequence of Tumor necrosis factor (Homo sapiens) (P01375 whole entry, looked up): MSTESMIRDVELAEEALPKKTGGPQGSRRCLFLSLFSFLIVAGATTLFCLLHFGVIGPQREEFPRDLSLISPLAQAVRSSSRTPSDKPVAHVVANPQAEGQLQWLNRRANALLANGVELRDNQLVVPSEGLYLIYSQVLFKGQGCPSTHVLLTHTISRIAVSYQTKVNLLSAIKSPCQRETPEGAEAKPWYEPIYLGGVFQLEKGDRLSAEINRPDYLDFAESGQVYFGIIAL

As for `CCCCOC(=O)c1ccccc1C(=O)OCCCC`, the outcome in experiment [1], in experiment [4], in experiment [11], in experiment [15] and in experiment [24] was inactive. In addition, the max response in experiment [2] is -8.82% and -0.286%; in [5], -3.09%; in experiment [6], -10.9% (inactive); in experiment [14], -1.47% (inactive) and -0.868% (inactive); in [17], -12.7% (inactive) and 12.7% (inactive); in experiment [18], -1.27% (inactive) and -9.6% (inactive). For the same compound, the max response in [23] was 4.96% (inactive) and 5.3% (inactive). The Potency entry in experiment [3], in experiment [8], in [10], in [12], in experiment [16] and in [19] was “inactive” in each case. For the same compound, the Potency entry in experiment [20], in experiment [21] and in [22] was “inactive” throughout. Further, the activity change % (negative = inhibition) in [7] was 17.1% (inactive) and -3.92% (inactive). In addition, the activation in [9] was -2.51% (inactive) and -0.006% (inactive); in experiment [13], -0.984% (inactive) and 1.91% (inactive).
